# Laboratory results: PubChem BioAssay (NCATS)
# Several values for one entry are separate records, joined by “and”; a condition that tells them apart may be missing. Equal values may be shown once. Results filed as inconclusive are left out. Where a call stands in place of a potency, no number is given. A structure can be active in one record and inactive in another. Activity calls are given as the source filed them. Unless noted, calls follow the shape of the dose curve; as a rule, active = well fitted curve in the direction sought with a large enough effect; inconclusive = small, poorly fitted or top-dose-only effect, or another doubt; inactive = no such curve, though single readings can be large; an effect the other way counts as inactive or inconclusive.
# Legend:
# [1] = Primary qHTS for small molecule stabilizers of the endoplasmic reticulum resident proteome: Secreted ER Calcium Modulated Protein (SERCaMP) assay (AID 1508630)
# Method in brief: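 GLuc-SERCaMP-expressing SH-SY5Y cells, pretreated 16 h with compound, are challenged with thapsigargin to empty ER calcium stores; after 4 h, coelenterazine is added directly to the medium and luminescence is imaged.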
# [2] = A High-Content qHTS Against Drug Library for the Identification of Small Molecules that Inhibit DYT1 Early Onset Primary Dystonia-Associated Cell Pathology (AID 1645839; calls by dose curve; also: potency is read from the fitted curve at half-maximal effect)
# Method in brief: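 Readout: %pathology, the punctate EGFP-TorsinA distribution from imaging, as the primary channel and cell count as the toxicity counterscreen. HEK293 Flp-In cells expressing delE TorsinA were induced with tetracycline and treated with compound for 48 h.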
# [3] = molecular target: Cytochrome P450 2D6 (Homo sapiens) (UniProt P10635); experiment: Cytochrome P450 family 2 subfamily D member 6 (CYP2D6) small molecule antagonists: luciferase biochemical (cell-free) qHTS assay (AID 1645840; active = well fitted curve in the direction sought with a large enough effect in the repeat runs; an effect the other way counts as inactive or inconclusive; also: nearly all actives have a fitted effect of over 55% in size)
# Cytochrome P450 2D6 (Homo sapiens), sequence (P10635 whole entry, looked up): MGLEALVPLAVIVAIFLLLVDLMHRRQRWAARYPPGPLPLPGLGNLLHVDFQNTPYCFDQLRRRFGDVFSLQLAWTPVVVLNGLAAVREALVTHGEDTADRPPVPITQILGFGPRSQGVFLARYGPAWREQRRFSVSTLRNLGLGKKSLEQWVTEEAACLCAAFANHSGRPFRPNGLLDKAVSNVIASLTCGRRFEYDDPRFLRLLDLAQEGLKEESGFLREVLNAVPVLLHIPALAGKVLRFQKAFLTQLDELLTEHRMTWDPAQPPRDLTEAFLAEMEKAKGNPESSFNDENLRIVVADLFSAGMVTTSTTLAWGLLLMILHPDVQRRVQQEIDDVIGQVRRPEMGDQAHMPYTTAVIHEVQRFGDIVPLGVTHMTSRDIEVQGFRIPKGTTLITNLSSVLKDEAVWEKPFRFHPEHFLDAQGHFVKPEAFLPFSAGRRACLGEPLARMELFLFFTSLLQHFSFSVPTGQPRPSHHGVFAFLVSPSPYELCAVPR
# Method in brief: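 P450-Glo luminescent screen: recombinant CYP2D6 enzyme–proluciferin substrate mix preincubated with compound 10 min at room temperature, then NADPH regeneration added for 1 h at room temperature. Detection reagent added for 20 min; luciferin light read as relative luminescence units.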
# [4] = molecular target: Cytochrome P450 2C9 (Homo sapiens) (UniProt P11712); experiment: Cytochrome P450 family 2 subfamily C member 9 (CYP2C9) small molecule antagonists: luciferase biochemical (cell-free) qHTS assay (AID 1645842; active = well fitted curve in the direction sought with a large enough effect in the repeat runs; an effect the other way counts as inactive or inconclusive; also: nearly all actives have a fitted effect of over 55% in size; also: potency is read from the fitted curve at half-maximal effect)
# Cytochrome P450 2C9 (Homo sapiens), sequence (P11712 whole entry, looked up): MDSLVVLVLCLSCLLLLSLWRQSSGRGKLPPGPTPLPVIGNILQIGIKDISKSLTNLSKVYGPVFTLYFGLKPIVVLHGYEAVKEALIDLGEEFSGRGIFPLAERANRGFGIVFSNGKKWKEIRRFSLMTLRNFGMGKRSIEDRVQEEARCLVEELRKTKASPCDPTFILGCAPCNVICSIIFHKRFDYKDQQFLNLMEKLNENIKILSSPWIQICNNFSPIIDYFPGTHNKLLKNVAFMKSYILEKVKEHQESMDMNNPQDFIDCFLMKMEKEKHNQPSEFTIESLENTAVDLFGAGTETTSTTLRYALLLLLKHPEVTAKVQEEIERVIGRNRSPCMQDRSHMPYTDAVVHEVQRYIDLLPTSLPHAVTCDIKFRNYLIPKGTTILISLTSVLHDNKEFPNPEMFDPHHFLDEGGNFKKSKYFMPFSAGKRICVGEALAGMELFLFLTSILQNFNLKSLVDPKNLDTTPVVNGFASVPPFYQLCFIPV
# Method in brief: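 Luminescence, after 20 min with luciferin detection reagent, reflected CYP2C9 turnover during a 1 h NADPH-driven reaction at 37C. Enzyme-substrate mix contained 0.4% bovine serum albumin and was preincubated with compound 10 min at room temperature.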
# Papain (Carica papaya) = Papain (Carica papaya) (UniProt P00784); experiment: Primary qHTS assay for inhibitors of the protease papain (AID 1645873);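 also: papain turnover of Z-FR-AMC read as the AMC fluorescence gain over 10 min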; also: potency is read from the fitted curve at half-maximal effect
# Papain (Carica papaya), sequence (P00784 whole entry, looked up, the tested form may be a part): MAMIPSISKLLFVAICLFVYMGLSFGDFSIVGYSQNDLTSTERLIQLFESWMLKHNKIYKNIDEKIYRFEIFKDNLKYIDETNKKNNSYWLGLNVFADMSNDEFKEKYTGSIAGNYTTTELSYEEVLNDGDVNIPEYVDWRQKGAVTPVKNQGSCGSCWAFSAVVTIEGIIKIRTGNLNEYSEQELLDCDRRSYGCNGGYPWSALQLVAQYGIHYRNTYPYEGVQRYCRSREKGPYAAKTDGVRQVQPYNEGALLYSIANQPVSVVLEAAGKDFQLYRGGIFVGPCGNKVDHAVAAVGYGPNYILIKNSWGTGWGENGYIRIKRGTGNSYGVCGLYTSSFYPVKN
# [5] = Primary qHTS for inhibitors of nuclear receptor binding SET domain protein 2 (NSD2) in an isogenic RCH-ACV NSD2 p.E1099K mutant (9B) (AID 1645876); also: nearly all actives have a fitted effect of over 70% in size; also: potency is read from the fitted curve at half-maximal effect
# [6] = Primary qHTS for inhibitors of nuclear receptor binding SET domain protein 2 (NSD2) in an RCH-ACV wild type WT cells (2C) (AID 1645877); also: nearly all actives have a fitted effect of over 70% in size; also: potency is read from the fitted curve at half-maximal effect
# [7] = molecular target: Catechol O-methyltransferase (Homo sapiens) (UniProt P21964); experiment: Confirmatory Screen for Target Class Profiling of Small Molecule Inhibitors of Methyltransferases (AID 1745852; calls by dose curve); settings: MTase-Glo luminescence, SAH detection, recombinant enzyme; measured here: COMT max response; stronger effect = lower value
# Catechol O-methyltransferase (Homo sapiens), sequence (P21964 whole entry, looked up): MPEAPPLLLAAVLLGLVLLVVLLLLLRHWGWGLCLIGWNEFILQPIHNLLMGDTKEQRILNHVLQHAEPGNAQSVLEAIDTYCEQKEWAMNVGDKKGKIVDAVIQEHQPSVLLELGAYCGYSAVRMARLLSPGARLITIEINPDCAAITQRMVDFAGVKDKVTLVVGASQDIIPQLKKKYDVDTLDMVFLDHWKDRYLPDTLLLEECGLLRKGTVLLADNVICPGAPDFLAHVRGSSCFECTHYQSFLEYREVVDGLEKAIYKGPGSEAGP
# [8] = molecular target: Guanidinoacetate N-methyltransferase (Homo sapiens) (UniProt Q14353); experiment: as above; settings: MTase-Glo luminescence, SAH detection, recombinant enzyme; activity change, negative = inhibition: at 57.3 µM (top of the series) unless noted
# [9] = molecular target: Nicotinamide N-methyltransferase (Homo sapiens) (UniProt P40261); experiment: as above; settings: MTase-Glo luminescence, SAH detection, recombinant enzyme; measured here: NNMT max response; stronger effect = lower value
# Nicotinamide N-methyltransferase (Homo sapiens), sequence (P40261 whole entry, looked up): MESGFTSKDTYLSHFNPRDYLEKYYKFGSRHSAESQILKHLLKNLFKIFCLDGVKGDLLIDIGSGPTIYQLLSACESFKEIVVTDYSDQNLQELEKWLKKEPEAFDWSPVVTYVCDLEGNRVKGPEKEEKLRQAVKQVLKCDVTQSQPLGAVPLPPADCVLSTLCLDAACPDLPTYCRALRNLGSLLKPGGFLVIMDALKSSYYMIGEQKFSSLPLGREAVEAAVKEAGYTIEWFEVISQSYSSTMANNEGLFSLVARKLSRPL
# [10] = molecular target: Phenylethanolamine N-methyltransferase (Homo sapiens) (UniProt P11086); experiment: as above; settings: MTase-Glo luminescence, SAH detection, recombinant enzyme; measured here: PNMT max response; stronger effect = lower value
# Phenylethanolamine N-methyltransferase (Homo sapiens), sequence (P11086 whole entry, looked up): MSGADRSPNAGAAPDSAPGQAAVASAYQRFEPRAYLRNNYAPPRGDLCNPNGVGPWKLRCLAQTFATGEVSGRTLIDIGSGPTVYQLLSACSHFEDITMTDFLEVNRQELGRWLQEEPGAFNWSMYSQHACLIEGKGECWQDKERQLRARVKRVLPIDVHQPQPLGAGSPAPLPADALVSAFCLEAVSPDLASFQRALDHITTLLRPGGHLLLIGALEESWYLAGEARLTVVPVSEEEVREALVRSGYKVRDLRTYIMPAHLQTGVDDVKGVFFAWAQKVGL
# [11] = molecular target: Rap guanine nucleotide exchange factor 3 (Homo sapiens) (UniProt O95398); experiment: Confirmatory qHTS for antagonist of cAMP-regulated guanine nucleotide exchange factor 3 (EPAC1) (AID 1645880); also: nearly all actives have a fitted effect of over 55% in size
# Rap guanine nucleotide exchange factor 3 (Homo sapiens), sequence (O95398 whole entry, looked up): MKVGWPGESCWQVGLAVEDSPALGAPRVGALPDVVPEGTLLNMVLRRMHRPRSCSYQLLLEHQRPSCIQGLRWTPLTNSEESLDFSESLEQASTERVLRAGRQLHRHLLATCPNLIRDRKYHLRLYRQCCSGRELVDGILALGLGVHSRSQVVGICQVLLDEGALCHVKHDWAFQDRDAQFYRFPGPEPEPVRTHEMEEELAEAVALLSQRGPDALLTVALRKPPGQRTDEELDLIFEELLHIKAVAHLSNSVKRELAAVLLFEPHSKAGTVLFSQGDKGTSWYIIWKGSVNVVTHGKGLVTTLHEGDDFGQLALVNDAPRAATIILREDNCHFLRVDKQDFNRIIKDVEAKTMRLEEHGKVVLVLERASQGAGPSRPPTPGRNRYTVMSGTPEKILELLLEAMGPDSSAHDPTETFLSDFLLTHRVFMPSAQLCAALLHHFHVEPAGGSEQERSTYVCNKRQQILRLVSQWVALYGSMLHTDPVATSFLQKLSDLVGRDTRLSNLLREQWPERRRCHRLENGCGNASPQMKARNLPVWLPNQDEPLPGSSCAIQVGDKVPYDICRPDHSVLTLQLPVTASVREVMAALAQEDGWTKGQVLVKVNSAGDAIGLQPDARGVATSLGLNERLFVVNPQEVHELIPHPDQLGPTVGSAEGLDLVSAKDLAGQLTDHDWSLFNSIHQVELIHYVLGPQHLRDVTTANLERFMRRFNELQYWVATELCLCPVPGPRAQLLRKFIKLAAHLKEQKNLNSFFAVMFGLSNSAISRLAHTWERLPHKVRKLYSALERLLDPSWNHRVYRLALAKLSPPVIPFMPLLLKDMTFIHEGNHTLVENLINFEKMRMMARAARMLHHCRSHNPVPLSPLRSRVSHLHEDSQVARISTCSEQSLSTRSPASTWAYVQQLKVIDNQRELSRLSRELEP
# Method in brief: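 Nucleotide exchange uses 100 nM EPAC1, 250 nM RAP1B-BODIPY-GDP and 50 uM GDP, with compounds in a concentration-titration series. After 5 min at room temperature, fluorescence (480 nm ex/540 nm em) is read every 5 min for 30 min. Data are normalized to control ATA and DMSO.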
# [12] = molecular target: Rap guanine nucleotide exchange factor 3 (Homo sapiens) (UniProt O95398); experiment: Confirmatory qHTS for agonist of cAMP-regulated guanine nucleotide exchange factor 3 (EPAC1) (AID 1645881);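 also: EPAC1 catalysed release of BODIPY-GDP from Rap1B seen as fluorescence loss; nearly all actives have a fitted effect of over 75% in size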
# [13] = molecular target: Rap guanine nucleotide exchange factor 4 (Homo sapiens) (UniProt Q8WZA2); experiment: Confirmatory qHTS for agonist of cAMP-regulated guanine nucleotide exchange factor 4 (EPAC2) (AID 1645884);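 also: nucleotide exchange releases bodipy-GDP from Rap1 and this lowers its fluorescence; nearly all actives have a fitted effect of over 65% in size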
# Rap guanine nucleotide exchange factor 4 (Homo sapiens), sequence (Q8WZA2 whole entry, looked up): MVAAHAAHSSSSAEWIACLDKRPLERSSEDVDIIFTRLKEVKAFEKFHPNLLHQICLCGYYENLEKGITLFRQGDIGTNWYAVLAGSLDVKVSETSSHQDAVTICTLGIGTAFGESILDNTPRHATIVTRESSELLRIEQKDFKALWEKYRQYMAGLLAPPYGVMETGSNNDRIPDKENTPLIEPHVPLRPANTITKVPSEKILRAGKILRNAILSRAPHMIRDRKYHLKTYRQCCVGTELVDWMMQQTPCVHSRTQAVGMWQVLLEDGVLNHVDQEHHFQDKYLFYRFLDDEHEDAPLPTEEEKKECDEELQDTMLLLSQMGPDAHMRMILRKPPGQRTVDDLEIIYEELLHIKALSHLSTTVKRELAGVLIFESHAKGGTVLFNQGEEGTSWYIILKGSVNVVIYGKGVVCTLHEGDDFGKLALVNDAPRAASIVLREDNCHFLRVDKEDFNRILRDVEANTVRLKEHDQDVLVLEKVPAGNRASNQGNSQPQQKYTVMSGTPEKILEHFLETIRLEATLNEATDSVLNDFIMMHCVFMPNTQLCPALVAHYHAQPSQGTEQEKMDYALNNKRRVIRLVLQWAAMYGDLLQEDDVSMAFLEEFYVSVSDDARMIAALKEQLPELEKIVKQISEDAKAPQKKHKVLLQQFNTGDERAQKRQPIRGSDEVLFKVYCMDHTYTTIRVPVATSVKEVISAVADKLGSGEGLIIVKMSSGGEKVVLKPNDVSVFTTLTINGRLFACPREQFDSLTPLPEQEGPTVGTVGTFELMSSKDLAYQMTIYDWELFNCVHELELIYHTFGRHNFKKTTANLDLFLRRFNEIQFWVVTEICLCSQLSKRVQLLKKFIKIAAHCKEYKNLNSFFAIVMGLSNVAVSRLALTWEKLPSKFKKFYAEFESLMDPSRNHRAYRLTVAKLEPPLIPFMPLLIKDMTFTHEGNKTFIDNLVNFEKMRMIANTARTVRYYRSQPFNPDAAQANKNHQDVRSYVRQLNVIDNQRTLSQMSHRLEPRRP
smiles,measurement,setting,value
NC(N)=NC(=O)c1nc(Cl)c(N)nc1N,Potency,[1],inactive
same,Potency,[2],inactive
same,Potency,[3],inactive
same,Potency,[4],inactive
same,Potency,Papain (Carica papaya),28.2 µM (active)
Cc1ccccc1C(OCCN(C)C)c1ccccc1 (configuration not stated),Potency,[1],inactive
same,Potency,[2],inactive
same,Potency,[4],inactive
same,Potency,Papain (Carica papaya),inactive
same,Potency,[5],inactive
same,Potency,[6],inactive
same,activity,[7],-2.48%
same,"activity change, negative = inhibition",[8],6.46%
same,activity,[9],-5.32%
same,activity,[10],-1.88%
Cc1[nH]c(=O)c(C#N)cc1-c1ccncc1,Potency,[1],inactive
same,Potency,[2],inactive
same,Potency,[3],inactive
same,Potency,[4],29.9 µM (active)
same,Potency,Papain (Carica papaya),inactive
same,Potency,[5],inactive
O=c1n(CCCN2CCN(c3cccc(Cl)c3)CC2)nc2ccccn12,Potency,[1],inactive
same,Potency,[2],inactive
same,Potency,[4],inactive
same,Potency,[6],inactive
Cc1ccc2c(c1)C(=O)[C@@]1(O)CCN(c3ccccc3)C1=N2,Potency,[1],inactive
same,Potency,[3],inactive
C1COC(NC(C2CC2)C2CC2)=N1,Potency,[1],inactive
same,Potency,[2],inactive
same,Potency,[4],inactive
same,Potency,Papain (Carica papaya),inactive
same,Potency,[5],inactive
NC[C@H](O)c1ccc(O)c(O)c1,Potency,[1],inactive
same,Potency,[2],inactive
same,Potency,[3],inactive
same,Potency,[5],inactive
same,Potency,[6],inactive
same,activity,[7],45.4%
same,"activity change, negative = inhibition",[8],-4.17%
same,activity,[9],2.1%
same,activity,[10],21.8%
O=c1[nH]cnc2[nH]ncc12,Potency,[1],inactive
same,Potency,[2],inactive
same,Potency,[3],inactive
same,Potency,[4],inactive
same,Potency,Papain (Carica papaya),inactive
same,Potency,[5],inactive
same,Potency,[6],inactive
Cn1cnc([N+](=O)[O-])c1Sc1ncnc2nc[nH]c12,Potency,[1],inactive
same,Potency,[2],35.5 µM (active) and inactive
same,Potency,[3],inactive
same,Potency,[4],inactive
same,Potency,Papain (Carica papaya),inactive
same,Potency,[5],959 nM (active) and 1.19 µM (active) and 4.17 µM (active)
same,Potency,[6],1.35 µM (active) and 944 nM (active) and 3.72 µM (active)
CCc1ccc(CCOc2ccc(CC3SC(=O)NC3=O)cc2)nc1 (configuration not stated),Potency,[1],inactive
same,Potency,[2],inactive
same,Potency,[3],inactive
same,Potency,[5],inactive
Nc1nc2ccc(OC(F)(F)F)cc2s1,Potency,[1],inactive
same,Potency,[2],inactive
same,Potency,[5],23.5 µM (active)
same,Potency,[6],20.9 µM (active)
same,Potency,[11],inactive
same,outcome,[12],inactive
same,outcome,[13],inactive
CC(C)NCC(O)COc1ccc(COCCOC(C)C)cc1 (configuration not stated),Potency,[1],inactive
same,Potency,[2],inactive
same,Potency,[3],inactive
same,Potency,[4],inactive
same,Potency,Papain (Carica papaya),inactive
same,Potency,[5],inactive
